Experimental data reported in PubChem BioAssay AID493231 (Broad Institute, 2011).
Potency and affinity values are given separately. Active and inactive are the calls of the source. No rule for the calls is given here.

target: Acyl-homoserine lactone acylase PvdQ (Pseudomonas aeruginosa (strain ATCC 15692 / DSM 22644 / CIP 104116 / JCM 14847 / LMG 12228 / 1C / PRS 101 / PAO1)) (UniProt Q9I194); test: PvdQ acylase enzyme activity blockers – biochemical, fluorescence, plate reader and imaging, cherry-picks, dose response (AID 493231); settings: purified PvdQ acylase, fluorogenic substrate; series mostly up to 10 µM;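 also: more negative values mean stronger inhibition of the acylase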
Sequence (Q9I194 whole entry, looked up): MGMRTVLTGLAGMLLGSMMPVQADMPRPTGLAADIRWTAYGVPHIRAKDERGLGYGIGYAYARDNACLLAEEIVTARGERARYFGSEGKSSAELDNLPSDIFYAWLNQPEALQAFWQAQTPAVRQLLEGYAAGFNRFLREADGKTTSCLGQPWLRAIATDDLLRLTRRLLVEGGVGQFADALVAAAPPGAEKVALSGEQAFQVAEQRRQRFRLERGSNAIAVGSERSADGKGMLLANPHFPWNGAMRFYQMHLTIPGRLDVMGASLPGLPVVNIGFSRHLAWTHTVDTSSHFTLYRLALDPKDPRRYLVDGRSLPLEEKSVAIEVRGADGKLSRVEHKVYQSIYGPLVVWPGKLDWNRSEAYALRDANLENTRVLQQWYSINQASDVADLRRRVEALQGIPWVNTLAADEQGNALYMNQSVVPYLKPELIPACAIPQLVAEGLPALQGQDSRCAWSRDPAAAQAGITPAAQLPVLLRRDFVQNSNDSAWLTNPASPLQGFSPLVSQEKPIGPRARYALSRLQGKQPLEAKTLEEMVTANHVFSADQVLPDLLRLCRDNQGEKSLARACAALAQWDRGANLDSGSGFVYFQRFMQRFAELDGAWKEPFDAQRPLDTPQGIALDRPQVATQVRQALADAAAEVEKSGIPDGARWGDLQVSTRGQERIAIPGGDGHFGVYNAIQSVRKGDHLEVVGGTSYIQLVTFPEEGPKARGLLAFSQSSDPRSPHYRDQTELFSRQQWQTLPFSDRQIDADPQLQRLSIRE

outcome, inactive:
O=C(/C=C/c1ccc(Cl)c([N+](=O)[O-])c1)c1ccc(O)cc1
COc1ccc(-c2cn3cc(C)ccc3n2)cc1F
O=C(OCc1nc2ccccc2s1)c1ccc([N+](=O)[O-])o1
Cc1cc(NCCCn2ccnc2)n2nc(-c3ccc(Cl)cc3)cc2n1
NS(=O)(=O)c1ccc(N2CCOCC2)c(C(=O)NCc2cccs2)c1
CC(=O)c1c(C)[nH]c(C(=O)COC(=O)c2cccs2)c1C
Cc1ccc(-n2c(C)cn(C(=O)c3ccccc3)c2=S)cc1
O=C(O)c1cccc(CN2C(=O)c3ccccc3C2=O)c1
COCCCNC(=O)CC1C[C@H](C(=O)N2CCCCC2)[C@@]2(CCc3ccccc3)c3[nH]c4ccc(OC)cc4c3CCN2C1=O (some centres not stated)
CCOC(=O)C1CCCN(C(=O)c2cc(S(=O)(=O)N(C)C)ccc2N2CCCC2)C1 (configuration not stated)
CS(=O)(=O)N1CCN(C(=O)Nc2ccccc2)CC1
O=C(COC(=O)/C=C/c1cccc(Br)c1)NC1CCCCCC1
CN(CC1CCCN(CCc2ccc(F)cc2)C1)C(=O)CCC(F)(F)F (configuration not stated)
Cc1ccc(S(=O)(=O)N(CC(=O)N2CCC(C)CC2)c2ccccc2)cc1
Cc1ccc2[nH]c(=O)c(CC=C(Cl)Cl)c(C)c2c1
CC(C)[N+]1=C2C=CC=CC=C2SC12C([N+](=O)[O-])=CC(=[N+]([O-])[O-])C=C2[N+](=O)[O-] (configuration not stated)
O=C(COc1ccccc1)OCC(=O)c1ccc(S(=O)(=O)N2CCCCC2)cc1
